In PubChem BioAssay (EPA / NIEHS):
The source made the active and inactive calls. How the source made its calls: active means hit-call score of the fitted dose curve at least 0.9, where 1 is the maximum; inactive means score below 0.9.

Tests used:
[1] = ATG_ERE_CIS: Attagene CIS-FACTORIAL HepG2 Assay for Estrogen Response Element (ERE) (AID 2282940); settings: HepG2 ERE cis-reporter, Attagene RNA transcript; actives raise or lower the signal
Method in brief: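 Transient MRTU transfection of human HepG2; cis-element promoters; 24 h dosing; total RNA → RT (oligo dT) → PCR → 6-FAM primer extension → HpaI digest → CE fluorescence. Bidirectional fit, DMSO baseline.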

[2] = ATG_Ets_CIS: Attagene CIS-FACTORIAL HepG2 Assay for human Erythroblast Transformation Specific (ETS) (AID 2282941); settings: HepG2 ETS cis-reporter transcription, actives raise or lower the signal
Method in brief: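 Human HepG2 hepatoma cells were transiently transfected with promoter-driven reporter constructs and treated for 24 hours. Reporter transcripts were quantified by RT-PCR with fluorescent primer extension; bidirectional curve fitting used DMSO as reference.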

[3] = target: Hepatocyte nuclear factor 3-beta (Homo sapiens) (UniProt Q9Y261); test: ATG_FoxA2_CIS: Attagene CIS-FACTORIAL HepG2 Assay for human Forkhead box A2 (FOXA2) (AID 2282942); settings: HepG2 cis-reporter transcription factor activity, 24 h; actives raise or lower the signal
Method in brief: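 Transient MRTU transfection of HepG2 liver cells; 24 h treatment; total RNA → oligo(dT) RT → PCR → FAM primer extension → HpaI cut → CE. Bidirectional fit vs DMSO.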

[4] = ATG_FoxO_CIS: Attagene CIS-FACTORIAL HepG2 Assay for human Forkhead box O (FoxO) (AID 2282943); settings: HepG2 Attagene cis-reporter, FoxO element, mRNA; actives raise or lower the signal
Method in brief: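 Human hepatoma HepG2 cells carry transiently introduced reporter transcription units controlled by cis promoter elements. Chemical treatment lasted 24 h, and mRNA signal was compared with DMSO.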

[5] = ATG_GATA_CIS: Attagene CIS-FACTORIAL HepG2 Assay for human GATA Binding Protein (AID 2282944); settings: HepG2 GATA cis-element reporter, Attagene multiplex mRNA; actives raise or lower the signal
Method in brief: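 Transient MRTU transfection, HepG2, 24 h compound exposure. Total RNA → oligo(dT) RT → PCR → 6-FAM primer extension → HpaI cut → CE. Bidirectional fit vs DMSO.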

[6] = ATG_GLI_CIS: Attagene CIS-FACTORIAL HepG2 Assay for human Zinc Finger Protein GLI1 (AID 2282945); settings: HepG2, Attagene cis-factorial reporter mRNA, GLI element; actives raise or lower the signal
Method in brief: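 Bidirectional curve fits relative to DMSO, using reporter mRNA levels from RT-PCR plus capillary electrophoresis. Cells were HepG2 transiently carrying cis-regulated reporter constructs, harvested 24 h after dosing.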

[7] = target: Bile acid receptor (Homo sapiens) (UniProt Q96RI1); test: ATG_IR1_CIS: Attagene CIS-FACTORIAL HepG2 Assay for human Nuclear Receptor Subfamily 1 Group H Member 4 (NR1H4), IR1 submotif (AID 2282946); settings: IR1 reporter transcription, actives raise or lower the signal
Method in brief: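 Cells (human HepG2) carry transiently transfected cis-promoter reporter transcription units. Compounds are incubated 24 h, total RNA is reverse-transcribed and amplified, and labelled fragments are resolved by capillary electrophoresis. Curves use DMSO as baseline.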

[8] = ATG_GRE_CIS: Attagene CIS-FACTORIAL HepG2 Assay for human Glucocorticoid Response Elements (GRE) (AID 2282947); settings: HepG2 GRE cis-reporter, Attagene multiplex mRNA; actives raise or lower the signal
Method in brief: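 Transient MRTU transfection of human HepG2 liver cells; cis-regulated reporters report endogenous factors. 24 h dosing → RNA isolation → RT-PCR → 6-FAM primer extension → HpaI cut → CE fragment analysis. Bidirectional fit, DMSO negative control.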

[9] = ATG_ISRE_CIS: Attagene CIS-FACTORIAL HepG2 Assay for human Interferon Regulatory Factor 1 (IRF1) binding to an Interferon-Stimulated Response Element (ISRE) (AID 2282948); settings: HepG2 ISRE cis-reporter (Attagene), mRNA transcription readout; actives raise or lower the signal
Method in brief: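 Cell-based cis-reporter assay; HepG2; 24 h exposure; reporter mRNA by RT-PCR plus capillary electrophoresis fluorescence; activity in either direction scored relative to DMSO.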

[10] = ATG_M_32_CIS: Attagene CIS-FACTORIAL HepG2 Assay for M32 Transcription Factor (Internal Marker) (AID 2282949); settings: HepG2 Attagene cis-factorial M32 reporter, mRNA; actives raise or lower the signal;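 further: background control marker of the multiplexed CIS panel rather than a real target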
Method in brief: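 Fluorescent capillary electrophoresis peaks of HpaI-digested, FAM-labelled RT-PCR reporter products give the signal. Source: transiently transfected human liver HepG2 cells, 24 h after chemical dosing; bidirectional fitting against DMSO.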

[11] = ATG_M_06_CIS: Attagene CIS-FACTORIAL HepG2 Assay for M06 Transcription Factor (Internal Marker) (AID 2282950); settings: HepG2 Attagene CIS-FACTORIAL M06 internal marker reporter; actives raise or lower the signal
Method in brief: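 Read-out is fluorescence of labelled reporter cDNA fragments resolved by capillary electrophoresis after RT-PCR. Cells: HepG2 carrying transfected cis-promoter reporter units, treated 24 h. Gain or loss of signal fitted relative to DMSO.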

[12] = target: Hypoxia-inducible factor 1-alpha (Homo sapiens) (UniProt Q16665); test: ATG_HIF1a_CIS: Attagene CIS-FACTORIAL HepG2 Assay for human Hypoxia Inducible Factor 1 (HIF1A) (AID 2282951); settings: HepG2 Attagene cis-factorial HIF1a reporter transcription; actives raise or lower the signal
Method in brief: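 Transient MRTU transfection of human HepG2 liver cells, 24 h compound treatment, then total RNA isolation, oligo(dT) reverse transcription, PCR amplification, fluorescent labelling and capillary electrophoresis of reporter fragments. Gain or loss relative to DMSO.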

[13] = target: Hepatocyte nuclear factor 6 (Homo sapiens) (UniProt Q9UBC0); test: ATG_HNF6_CIS: Attagene CIS-FACTORIAL HepG2 Assay for human Hepatocyte Nuclear Factor 6 (HNF6) (AID 2282952); settings: HepG2 Attagene cis-factorial HNF6 reporter transcription; actives raise or lower the signal
Method in brief: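 Multiplexed mRNA reporter assay in transfected HepG2; 24 h dosing; RT-PCR plus capillary electrophoresis fluorescence; DMSO-referenced bidirectional curve fitting.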

[14] = target: Heat shock factor protein 1 (Homo sapiens) (UniProt Q00613); test: ATG_HSE_CIS: Attagene CIS-FACTORIAL HepG2 Assay for human Heat Shock Transcription Factor 1 (HSE) (AID 2282953); settings: HepG2 HSE cis-reporter, Attagene RNA transcription; actives raise or lower the signal
Method in brief: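 HepG2, transient MRTU transfection, cis-promoter reporters (endogenous TF activity). 24 h compound. RNA → oligo(dT) RT → PCR → 6-FAM primer extension → HpaI cut → CE. Bidirectional fit vs DMSO.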

[15] = ATG_MRE_CIS: Attagene CIS-FACTORIAL HepG2 Assay for human Metal Responsive Element (MRE) (AID 2282954); settings: HepG2 MRE cis-reporter transcription, Attagene multiplex; actives raise or lower the signal
Method in brief: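 Transient MRTU transfection of HepG2 (FuGene 6); 24 h dosing; total RNA → oligo(dT) RT, PCR, 6-FAM primer extension, HpaI cut, CE. Bidirectional fit vs DMSO.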

[16] = ATG_PBREM_CIS: Attagene CIS-FACTORIAL HepG2 Assay for human Phenobarbital-responsive Enhancer Module (PBREM) (AID 2282955); settings: HepG2 PBREM cis-reporter, Attagene multiplexed transcription; actives raise or lower the signal
Method in brief: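 Endogenous transcription factors in human liver HepG2 cells drive a PBREM cis-element reporter, whose transcript level after 24 h treatment is quantified by RT-PCR with capillary electrophoresis; activity fitted in both directions against DMSO.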

[17] = target: Paired box protein Pax-6 (Homo sapiens) (UniProt P26367); test: ATG_Pax6_CIS: Attagene CIS-FACTORIAL HepG2 Assay for human Paired Box 6 (PAX6) (AID 2282956); settings: HepG2 CIS-FACTORIAL PAX6 reporter transcription, RNA readout; actives raise or lower the signal
Method in brief: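 Multiplexed cis-reporter HepG2 system; 24 h treatment; reporter mRNA read by RT-PCR/CE fluorescence; bidirectional fit vs DMSO.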

[18] = ATG_PXRE_CIS: Attagene CIS-FACTORIAL HepG2 Assay for human Pregnane X Receptor Element (PXRE) (AID 2282957); settings: HepG2 Attagene CIS-FACTORIAL PXRE reporter, mRNA; actives raise or lower the signal
Method in brief: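 Cells: HepG2, transiently transfected reporter units under cis promoter control. Exposure: 24 h. Detection: reporter mRNA via RT-PCR/CE fluorescence; bidirectional fitting, DMSO-referenced.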

[19] = ATG_PPRE_CIS: Attagene CIS-FACTORIAL HepG2 Assay for human Peroxisome Proliferator-activated Response Element (PPRE) (AID 2282958); settings: HepG2 PPRE cis-element reporter, Attagene transcription factor profiling; actives raise or lower the signal
Method in brief: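 HepG2, transient MRTU transfection (cis promoter elements, endogenous TFs). 24 h dosing. RNA → oligo(dT) RT → PCR → 6-FAM primer extension → HpaI digest → CE. Bidirectional fit vs DMSO.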

[20] = ATG_RORE_CIS: Attagene CIS-FACTORIAL HepG2 Assay for human RAR-related Orphan Receptor Element (RORE) (AID 2282959); settings: HepG2 Attagene cis-factorial RORE reporter, mRNA; actives raise or lower the signal
Method in brief: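 Transient MRTU transfection of human HepG2 liver cells (FuGene 6); 24 h compound exposure; TriZol RNA, oligo(dT) RT, PCR, FAM labeling, HpaI cut, CE fragment analysis. DMSO = negative control/baseline.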

Chain of Bile acid receptor (Homo sapiens) (Q96RI1 whole entry, looked up, the tested form may be a part): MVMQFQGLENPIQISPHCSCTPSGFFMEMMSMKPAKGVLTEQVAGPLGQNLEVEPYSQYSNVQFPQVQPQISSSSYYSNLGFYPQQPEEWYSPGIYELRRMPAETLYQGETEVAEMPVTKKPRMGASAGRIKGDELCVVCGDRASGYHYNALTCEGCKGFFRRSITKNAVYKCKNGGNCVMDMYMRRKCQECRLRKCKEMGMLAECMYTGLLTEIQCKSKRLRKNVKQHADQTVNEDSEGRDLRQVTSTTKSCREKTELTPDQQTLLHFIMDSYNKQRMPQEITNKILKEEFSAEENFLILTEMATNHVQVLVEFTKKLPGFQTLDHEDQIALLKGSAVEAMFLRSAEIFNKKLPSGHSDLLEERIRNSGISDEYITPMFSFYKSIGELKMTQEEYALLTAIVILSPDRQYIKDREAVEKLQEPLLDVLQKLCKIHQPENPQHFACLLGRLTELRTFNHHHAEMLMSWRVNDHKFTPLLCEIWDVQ
Chain of Hepatocyte nuclear factor 6 (Homo sapiens) (Q9UBC0 whole entry, looked up): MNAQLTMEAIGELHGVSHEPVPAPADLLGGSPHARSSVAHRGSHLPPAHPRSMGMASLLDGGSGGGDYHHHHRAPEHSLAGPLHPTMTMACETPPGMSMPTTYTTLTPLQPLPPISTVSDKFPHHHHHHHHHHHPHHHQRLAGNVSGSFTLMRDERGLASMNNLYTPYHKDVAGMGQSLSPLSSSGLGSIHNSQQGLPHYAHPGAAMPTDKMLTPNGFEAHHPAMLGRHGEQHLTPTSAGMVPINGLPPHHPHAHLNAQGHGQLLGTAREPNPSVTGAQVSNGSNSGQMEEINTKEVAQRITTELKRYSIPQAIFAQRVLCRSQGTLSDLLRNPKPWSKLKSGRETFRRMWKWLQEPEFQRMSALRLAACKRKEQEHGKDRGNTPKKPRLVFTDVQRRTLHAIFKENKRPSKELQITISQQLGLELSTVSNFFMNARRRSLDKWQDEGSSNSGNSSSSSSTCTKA
Chain of Paired box protein Pax-6 (Homo sapiens) (P26367 whole entry, looked up): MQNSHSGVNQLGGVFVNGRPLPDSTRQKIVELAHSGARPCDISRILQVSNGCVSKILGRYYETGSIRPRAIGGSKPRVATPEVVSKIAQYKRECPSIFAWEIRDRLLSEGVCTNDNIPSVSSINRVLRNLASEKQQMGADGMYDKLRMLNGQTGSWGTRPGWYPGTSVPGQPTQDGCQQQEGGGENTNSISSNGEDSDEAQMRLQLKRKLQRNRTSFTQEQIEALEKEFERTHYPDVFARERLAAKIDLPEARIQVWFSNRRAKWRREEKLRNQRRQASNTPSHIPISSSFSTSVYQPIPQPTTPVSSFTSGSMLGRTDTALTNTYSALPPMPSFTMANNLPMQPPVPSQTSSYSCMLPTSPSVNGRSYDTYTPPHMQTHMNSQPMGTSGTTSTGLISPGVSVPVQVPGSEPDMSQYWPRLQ
Chain of Hypoxia-inducible factor 1-alpha (Homo sapiens) (Q16665 whole entry, looked up, the tested form may be a part): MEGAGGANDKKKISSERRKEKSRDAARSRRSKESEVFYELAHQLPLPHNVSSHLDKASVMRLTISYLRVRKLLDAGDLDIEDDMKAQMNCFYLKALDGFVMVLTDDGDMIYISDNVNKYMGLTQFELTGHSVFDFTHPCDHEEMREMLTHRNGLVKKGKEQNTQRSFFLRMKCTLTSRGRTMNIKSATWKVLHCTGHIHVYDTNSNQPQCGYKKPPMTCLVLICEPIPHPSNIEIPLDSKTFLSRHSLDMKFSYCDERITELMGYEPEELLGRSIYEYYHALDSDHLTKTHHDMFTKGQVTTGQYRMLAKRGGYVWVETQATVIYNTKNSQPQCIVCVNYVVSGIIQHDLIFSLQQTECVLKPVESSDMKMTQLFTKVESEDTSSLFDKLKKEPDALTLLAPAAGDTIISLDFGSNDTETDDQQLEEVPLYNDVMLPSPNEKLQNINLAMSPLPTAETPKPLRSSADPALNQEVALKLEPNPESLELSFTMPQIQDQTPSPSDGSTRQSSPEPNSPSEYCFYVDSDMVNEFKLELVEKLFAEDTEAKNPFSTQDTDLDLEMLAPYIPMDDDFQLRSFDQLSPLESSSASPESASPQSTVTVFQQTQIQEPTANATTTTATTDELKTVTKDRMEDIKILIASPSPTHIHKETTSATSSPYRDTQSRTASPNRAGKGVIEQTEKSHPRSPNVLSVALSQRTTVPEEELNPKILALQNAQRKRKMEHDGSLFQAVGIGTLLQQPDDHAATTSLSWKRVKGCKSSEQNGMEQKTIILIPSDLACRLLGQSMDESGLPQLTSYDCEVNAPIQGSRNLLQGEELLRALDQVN
Chain of Heat shock factor protein 1 (Homo sapiens) (Q00613 whole entry, looked up): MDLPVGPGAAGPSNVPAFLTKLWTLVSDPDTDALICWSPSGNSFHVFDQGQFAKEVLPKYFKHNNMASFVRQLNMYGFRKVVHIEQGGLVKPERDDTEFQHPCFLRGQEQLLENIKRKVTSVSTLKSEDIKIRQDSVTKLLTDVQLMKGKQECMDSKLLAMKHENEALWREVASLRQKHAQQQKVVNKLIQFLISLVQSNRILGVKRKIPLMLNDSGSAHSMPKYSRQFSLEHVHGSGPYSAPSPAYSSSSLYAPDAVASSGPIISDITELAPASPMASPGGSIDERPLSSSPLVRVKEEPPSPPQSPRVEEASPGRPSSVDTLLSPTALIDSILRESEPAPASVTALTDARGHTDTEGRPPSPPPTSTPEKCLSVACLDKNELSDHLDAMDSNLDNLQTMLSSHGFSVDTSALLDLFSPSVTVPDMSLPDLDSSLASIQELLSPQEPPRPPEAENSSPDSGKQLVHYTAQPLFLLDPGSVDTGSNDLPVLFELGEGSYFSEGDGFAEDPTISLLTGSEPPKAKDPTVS
Chain of Hepatocyte nuclear factor 3-beta (Homo sapiens) (Q9Y261 whole entry, looked up): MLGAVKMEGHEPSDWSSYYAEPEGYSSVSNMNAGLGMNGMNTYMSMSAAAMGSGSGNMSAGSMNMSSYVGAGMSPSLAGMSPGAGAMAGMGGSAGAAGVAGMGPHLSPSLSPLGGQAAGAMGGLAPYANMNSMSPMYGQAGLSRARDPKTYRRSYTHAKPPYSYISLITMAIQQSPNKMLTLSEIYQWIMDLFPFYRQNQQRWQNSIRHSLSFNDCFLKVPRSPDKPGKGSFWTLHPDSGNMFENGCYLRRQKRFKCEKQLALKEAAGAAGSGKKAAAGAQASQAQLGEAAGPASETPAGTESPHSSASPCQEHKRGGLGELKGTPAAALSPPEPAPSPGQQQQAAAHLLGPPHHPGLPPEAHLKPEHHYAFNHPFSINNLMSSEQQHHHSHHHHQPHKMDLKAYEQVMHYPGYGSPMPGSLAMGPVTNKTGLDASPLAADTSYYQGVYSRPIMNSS

O=C(O)c1cc(I)cc(I)c1I
AC50 [1]: 27.8 µM (active)
outcome [2]: inactive
outcome [3]: inactive
outcome [4]: inactive
outcome [5]: inactive
outcome [6]: inactive
outcome [7]: inactive
outcome [8]: inactive
outcome [9]: inactive
outcome [10]: inactive
outcome [11]: inactive
outcome [12]: inactive
outcome [13]: inactive
outcome [14]: inactive
outcome [15]: inactive
outcome [16]: inactive
outcome [17]: inactive
AC50 [18]: 30.3 µM (active)
AC50 [19]: 27.8 µM (active)
outcome [20]: inactive

Cc1ccc2nc3sc(=O)sc3nc2c1
outcome [1]: inactive
AC50 [2]: 45.9 µM (active)
AC50 [3]: 11.9 µM (active)
AC50 [4]: 6.07 µM (active)
AC50 [5]: 29.9 µM (active)
outcome [6]: inactive
AC50 [7]: 25 µM (active)
AC50 [8]: 41.1 µM (active)
outcome [9]: inactive
outcome [10]: inactive
outcome [11]: inactive
outcome [12]: inactive
outcome [13]: inactive
AC50 [14]: 12.3 µM (active)
outcome [15]: inactive
outcome [16]: inactive
AC50 [17]: 7.08 µM (active)
AC50 [18]: 6.36 µM (active)

OCC(c1ccc(Cl)cc1)c1ccc(Cl)cc1
outcome [1]: inactive
outcome [2]: inactive
outcome [3]: inactive
outcome [4]: inactive
AC50 [5]: 52.8 µM (active)
AC50 [6]: 61.5 µM (active)
AC50 [7]: 49.9 µM (active)
outcome [8]: inactive
AC50 [9]: 54.6 µM (active)
outcome [10]: inactive
outcome [11]: inactive
AC50 [12]: 55.3 µM (active)
AC50 [13]: 56.6 µM (active)
AC50 [14]: 52.8 µM (active)
AC50 [15]: 58.9 µM (active)
outcome [17]: inactive
AC50 [18]: 8.73 µM (active)
outcome [20]: inactive

[F][Sn]([c]1ccccc1)([c]1ccccc1)[c]1ccccc1
AC50 [1]: 0.0177 µM (active)
AC50 [2]: 0.32 µM (active)
AC50 [3]: 0.892 µM (active)
outcome [4]: inactive
outcome [5]: inactive
AC50 [6]: 2.18 µM (active)
AC50 [7]: 1.24 µM (active)
outcome [8]: inactive
AC50 [9]: 0.562 µM (active)
outcome [10]: inactive
outcome [11]: inactive
AC50 [12]: 0.327 µM (active)
outcome [13]: inactive
AC50 [14]: 0.324 µM (active)
AC50 [15]: 0.339 µM (active)
AC50 [17]: 0.346 µM (active)
AC50 [18]: 0.466 µM (active)
AC50 [20]: 0.0319 µM (active)

O=S1(=O)OC(c2cc(Br)c(O)c(Br)c2)(c2cc(Br)c(O)c(Br)c2)c2ccccc21
outcome [1]: inactive
outcome [2]: inactive
outcome [3]: inactive
outcome [4]: inactive
outcome [5]: inactive
outcome [6]: inactive
outcome [7]: inactive
outcome [8]: inactive
outcome [9]: inactive
outcome [10]: inactive
outcome [11]: inactive
outcome [12]: inactive
outcome [13]: inactive
outcome [14]: inactive
outcome [15]: inactive
outcome [16]: inactive
outcome [17]: inactive
AC50 [18]: 24.5 µM (active)
AC50 [19]: 57.4 µM (active)
AC50 [20]: 93 µM (active)

c1ccc2sc(SNC3CCCCC3)nc2c1
outcome [1]: inactive
outcome [2]: inactive
outcome [3]: inactive
outcome [4]: inactive
outcome [5]: inactive
AC50 [6]: 159 µM (active)
outcome [7]: inactive
outcome [8]: inactive
outcome [9]: inactive
outcome [10]: inactive
outcome [11]: inactive
AC50 [12]: 100 µM (active)
outcome [13]: inactive
AC50 [14]: 159 µM (active)
AC50 [15]: 119 µM (active)
outcome [16]: inactive
AC50 [17]: 154 µM (active)
AC50 [18]: 27 µM (active)
outcome [19]: inactive
outcome [20]: inactive

ClCc1ccccc1CCl
outcome [1]: inactive
AC50 [2]: 15.7 µM (active)
AC50 [3]: 33.4 µM (active)
outcome [4]: inactive
outcome [5]: inactive
AC50 [6]: 33.4 µM (active)
AC50 [7]: 33.4 µM (active)
outcome [8]: inactive
AC50 [9]: 45.9 µM (active)
outcome [10]: inactive
outcome [11]: inactive
outcome [12]: inactive
AC50 [13]: 23.1 µM (active)
AC50 [14]: 21.7 µM (active)
outcome [15]: inactive
outcome [16]: inactive
AC50 [17]: 25.7 µM (active)
AC50 [18]: 18.3 µM (active)
outcome [20]: inactive
